Assay results published in PubChem BioAssay (EPA / NIEHS).
Calls of active or inactive are those of the source. The calls were made as follows: active = hit-call score of the fitted dose curve at least 0.9, where 1 is the maximum; inactive = score below 0.9.

Tests used:
[1] = ATG_ISRE_CIS: Attagene CIS-FACTORIAL HepG2 Assay for human Interferon Regulatory Factor 1 (IRF1) binding to an Interferon-Stimulated Response Element (ISRE) (AID 2282948); settings: HepG2 ISRE cis-reporter (Attagene), mRNA transcription readout; actives raise or lower the signal
Procedure, shortened: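 Quantitation relies on labelled RT-PCR fragments separated by capillary electrophoresis. Human HepG2 cells bearing cis-promoter reporter constructs were treated 24 h; DMSO served as baseline for bidirectional fitting.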

[2] = ATG_M_32_CIS: Attagene CIS-FACTORIAL HepG2 Assay for M32 Transcription Factor (Internal Marker) (AID 2282949); settings: HepG2 Attagene cis-factorial M32 reporter, mRNA; actives raise or lower the signal;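 also: background control marker of the multiplexed CIS panel rather than a real target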
Procedure, shortened: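 Internal background marker read-out: RT-PCR/capillary electrophoresis fluorescence of reporter transcripts from transiently transfected HepG2 cells after 24 h chemical exposure. Activity fitted bidirectionally relative to DMSO negative control.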

[3] = ATG_M_06_CIS: Attagene CIS-FACTORIAL HepG2 Assay for M06 Transcription Factor (Internal Marker) (AID 2282950); settings: HepG2 Attagene CIS-FACTORIAL M06 internal marker reporter; actives raise or lower the signal
Procedure, shortened: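 Measured 24 h post-dosing in transiently transfected HepG2 cells, this internal-marker endpoint reports reporter mRNA via RT-PCR with fluorescent primer extension and capillary electrophoresis. DMSO served as negative control and baseline for bidirectional fitting.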

[4] = biological target: Hypoxia-inducible factor 1-alpha (Homo sapiens) (UniProt Q16665); experiment: ATG_HIF1a_CIS: Attagene CIS-FACTORIAL HepG2 Assay for human Hypoxia Inducible Factor 1 (HIF1A) (AID 2282951); settings: HepG2 Attagene cis-factorial HIF1a reporter transcription; actives raise or lower the signal
Procedure, shortened: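 In this multiplexed cell assay, HepG2 cells bearing transfected cis reporters are dosed for 24 h and reporter mRNA is read by RT-PCR plus capillary electrophoresis; signal increases and decreases are both scored against DMSO.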

[5] = biological target: Hepatocyte nuclear factor 6 (Homo sapiens) (UniProt Q9UBC0); experiment: ATG_HNF6_CIS: Attagene CIS-FACTORIAL HepG2 Assay for human Hepatocyte Nuclear Factor 6 (HNF6) (AID 2282952); settings: HepG2 Attagene cis-factorial HNF6 reporter transcription; actives raise or lower the signal
Procedure, shortened: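 HepG2 cells transiently transfected with cis-element-driven multiplexed reporter units measuring endogenous transcription factor activity. After 24 h exposure, reporter mRNA quantified by RT-PCR, FAM-labelled fragments and capillary electrophoresis; bidirectional fitting versus DMSO.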

[6] = biological target: Heat shock factor protein 1 (Homo sapiens) (UniProt Q00613); experiment: ATG_HSE_CIS: Attagene CIS-FACTORIAL HepG2 Assay for human Heat Shock Transcription Factor 1 (HSE) (AID 2282953); settings: HepG2 HSE cis-reporter, Attagene RNA transcription; actives raise or lower the signal
Procedure, shortened: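 Reporter mRNA induction in HepG2 is measured 24 h after dosing, using transiently transfected multiplexed cis-regulated reporter units. Signal comes from capillary electrophoresis of labelled RT-PCR products, with DMSO as negative control.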

[7] = biological target: Paired box protein Pax-6 (Homo sapiens) (UniProt P26367); experiment: ATG_Pax6_CIS: Attagene CIS-FACTORIAL HepG2 Assay for human Paired Box 6 (PAX6) (AID 2282956); settings: HepG2 CIS-FACTORIAL PAX6 reporter transcription, RNA readout; actives raise or lower the signal
Procedure, shortened: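 After twenty-four hours of chemical exposure, transfected HepG2 cells are harvested for RNA. Cis-promoter reporter transcripts are amplified, fluorescently labelled and sized by capillary electrophoresis, with gain and loss of signal scored against DMSO.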

[8] = ATG_PXRE_CIS: Attagene CIS-FACTORIAL HepG2 Assay for human Pregnane X Receptor Element (PXRE) (AID 2282957); settings: HepG2 Attagene CIS-FACTORIAL PXRE reporter, mRNA; actives raise or lower the signal
Procedure, shortened: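 HepG2 cells transiently transfected with cis-element-driven multiplexed reporter units; after 24 h chemical exposure, reporter mRNA measured by RT-PCR, 6-FAM labelling, HpaI digestion and capillary electrophoresis. Bidirectional fitting relative to DMSO.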

[9] = ATG_PPRE_CIS: Attagene CIS-FACTORIAL HepG2 Assay for human Peroxisome Proliferator-activated Response Element (PPRE) (AID 2282958); settings: HepG2 PPRE cis-element reporter, Attagene transcription factor profiling; actives raise or lower the signal
Procedure, shortened: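 Multiplexed reporter transcription units under cis-regulatory promoters were transfected into HepG2 cells to capture endogenous factor activity. A 24 h incubation preceded RNA isolation and fluorescent RT-PCR fragment analysis.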

[10] = ATG_RORE_CIS: Attagene CIS-FACTORIAL HepG2 Assay for human RAR-related Orphan Receptor Element (RORE) (AID 2282959); settings: HepG2 Attagene cis-factorial RORE reporter, mRNA; actives raise or lower the signal
Procedure, shortened: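 Fluorescence intensity of reporter-specific cDNA fragments, separated by capillary electrophoresis, gives the signal. Source: HepG2 liver cells transiently transfected with cis-element reporters and exposed 24 h; DMSO-normalized bidirectional fit.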

[11] = ATG_Sox_CIS: Attagene CIS-FACTORIAL HepG2 Assay for human SRY-box transcription factor (SOX) (AID 2282960); settings: HepG2 Attagene cis-factorial SOX reporter, mRNA; actives raise or lower the signal
Procedure, shortened: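 After 24 h of chemical treatment, transfected HepG2 reporter cells are lysed for total RNA. Transcript levels come from RT-PCR with labelled primer extension and capillary electrophoresis, analysed bidirectionally versus DMSO.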

[12] = biological target: Transcription factor Sp1 (Homo sapiens) (UniProt P08047); experiment: ATG_Sp1_CIS: Attagene CIS-FACTORIAL HepG2 Assay for human Specificity Protein 1 (Sp1) (AID 2282961); settings: HepG2 Sp1 cis-reporter transcription, actives raise or lower the signal
Procedure, shortened: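 Sp1-driven reporter mRNA, read as capillary electrophoresis fluorescence after RT-PCR, in transiently transfected HepG2 cells dosed for 24 h; signal change in either direction relative to DMSO.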

[13] = ATG_SREBP_CIS: Attagene CIS-FACTORIAL HepG2 Assay for human Sterol Regulatory Element Binding (SREBP) (AID 2282962); settings: HepG2 Attagene cis-factorial SREBP reporter, mRNA; actives raise or lower the signal
Procedure, shortened: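 Twenty-four hours after chemical dosing of transfected HepG2 cultures, reporter RNA was converted to cDNA, amplified, end-labelled with 6-FAM and resolved by capillary electrophoresis. Responses were fitted relative to DMSO.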

[14] = biological target: Signal transducer and activator of transcription 3 (Homo sapiens) (UniProt P40763); experiment: ATG_STAT3_CIS: Attagene CIS-FACTORIAL HepG2 Assay for human Signal Transducer and Activator of Transcription 3 (STAT3) (AID 2282963); settings: HepG2, Attagene cis-factorial STAT3 reporter transcription; actives raise or lower the signal
Procedure, shortened: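 After a 24 h compound incubation, total RNA from MRTU-transfected HepG2 cells was converted to cDNA and reporter sequences PCR-amplified, labelled and profiled by capillary electrophoresis. Gain and loss of signal were referenced to DMSO.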

[15] = ATG_TA_CIS: Attagene CIS-FACTORIAL HepG2 Assay for human TA Basal Promoter (AID 2282964); settings: HepG2 Attagene CIS-factorial TA basal promoter reporter; actives raise or lower the signal
Procedure, shortened: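 Cis-factorial format in HepG2: reporters report endogenous factors, not chimeric Gal4 fusions. After 24 h treatment, reporter transcripts were measured by RT-PCR-capillary electrophoresis fluorescence, analysed bidirectionally versus DMSO.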

[16] = ATG_TCF_b_cat_CIS: Attagene CIS-FACTORIAL HepG2 Assay for human T-Cell-Factor with beta-catenin (TCF/b-cat) (AID 2282965); settings: HepG2 TCF/beta-catenin cis-reporter transcription, actives raise or lower the signal
Procedure, shortened: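 Measured: reporter mRNA in HepG2 transiently transfected with cis-promoter reporter units, 24 h after chemical addition. Fitting was bidirectional, DMSO as negative control.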

[17] = ATG_MRE_CIS: Attagene CIS-FACTORIAL HepG2 Assay for human Metal Responsive Element (MRE) (AID 2282954); settings: HepG2 MRE cis-reporter transcription, Attagene multiplex; actives raise or lower the signal
Procedure, shortened: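 After a 24 h chemical exposure, transiently transfected HepG2 cells yield RNA whose reporter sequences are amplified, FAM-labelled and sized by capillary electrophoresis. Curves are fitted bidirectionally relative to DMSO.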

[18] = ATG_PBREM_CIS: Attagene CIS-FACTORIAL HepG2 Assay for human Phenobarbital-responsive Enhancer Module (PBREM) (AID 2282955); settings: HepG2 PBREM cis-reporter, Attagene multiplexed transcription; actives raise or lower the signal
Procedure, shortened: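 After a 24 h incubation with test chemical, transfected HepG2 cells yield total RNA; reporter-specific RT-PCR products are fluorescently labelled, HpaI-digested and resolved by capillary electrophoresis against ROX size standards.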

[19] = ATG_GRE_CIS: Attagene CIS-FACTORIAL HepG2 Assay for human Glucocorticoid Response Elements (GRE) (AID 2282947); settings: HepG2 GRE cis-reporter, Attagene multiplex mRNA; actives raise or lower the signal
Procedure, shortened: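 Assay uses human hepatoma HepG2 cells transfected with cis-promoter reporter units, exposed 24 h. mRNA from reporters detected by RT-PCR plus capillary electrophoresis; DMSO serves as negative control and baseline.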

Measured: AC50

Heat shock factor protein 1 (Homo sapiens), sequence (Q00613 whole entry, looked up): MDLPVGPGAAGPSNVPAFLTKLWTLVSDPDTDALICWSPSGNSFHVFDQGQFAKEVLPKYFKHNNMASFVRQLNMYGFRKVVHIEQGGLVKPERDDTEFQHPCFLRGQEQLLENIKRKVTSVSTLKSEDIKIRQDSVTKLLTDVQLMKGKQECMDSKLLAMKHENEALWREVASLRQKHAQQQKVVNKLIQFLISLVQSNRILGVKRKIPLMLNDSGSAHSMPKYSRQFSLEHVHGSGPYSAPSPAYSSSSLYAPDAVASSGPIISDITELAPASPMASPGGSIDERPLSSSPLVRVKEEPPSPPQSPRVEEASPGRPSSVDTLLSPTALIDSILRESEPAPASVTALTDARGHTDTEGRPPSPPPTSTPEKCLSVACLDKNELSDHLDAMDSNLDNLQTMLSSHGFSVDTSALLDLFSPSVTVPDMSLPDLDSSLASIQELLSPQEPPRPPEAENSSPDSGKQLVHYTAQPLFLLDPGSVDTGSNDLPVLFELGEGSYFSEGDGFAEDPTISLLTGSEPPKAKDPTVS
Hypoxia-inducible factor 1-alpha (Homo sapiens), sequence (Q16665 whole entry, looked up): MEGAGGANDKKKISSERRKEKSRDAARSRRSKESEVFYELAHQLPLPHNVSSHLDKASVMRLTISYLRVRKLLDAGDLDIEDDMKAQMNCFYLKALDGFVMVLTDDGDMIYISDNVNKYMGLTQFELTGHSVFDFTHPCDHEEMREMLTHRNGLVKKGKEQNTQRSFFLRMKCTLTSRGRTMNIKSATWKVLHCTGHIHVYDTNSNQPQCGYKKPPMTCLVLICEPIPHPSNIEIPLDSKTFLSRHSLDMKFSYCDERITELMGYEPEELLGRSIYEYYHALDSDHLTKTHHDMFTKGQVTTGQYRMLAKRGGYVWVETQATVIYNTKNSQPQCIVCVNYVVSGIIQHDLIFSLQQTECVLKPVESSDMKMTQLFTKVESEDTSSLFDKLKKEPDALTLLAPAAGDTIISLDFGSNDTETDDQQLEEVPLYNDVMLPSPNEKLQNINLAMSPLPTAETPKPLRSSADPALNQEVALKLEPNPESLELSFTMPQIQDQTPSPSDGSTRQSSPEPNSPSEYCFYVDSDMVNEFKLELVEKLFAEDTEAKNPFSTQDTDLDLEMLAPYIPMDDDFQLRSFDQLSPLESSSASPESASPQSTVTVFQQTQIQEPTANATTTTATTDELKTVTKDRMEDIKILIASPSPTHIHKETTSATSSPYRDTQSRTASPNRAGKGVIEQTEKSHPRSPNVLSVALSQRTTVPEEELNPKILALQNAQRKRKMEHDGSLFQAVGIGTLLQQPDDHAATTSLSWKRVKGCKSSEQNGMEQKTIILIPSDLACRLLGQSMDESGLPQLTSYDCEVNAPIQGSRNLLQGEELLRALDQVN
Paired box protein Pax-6 (Homo sapiens), sequence (P26367 whole entry, looked up): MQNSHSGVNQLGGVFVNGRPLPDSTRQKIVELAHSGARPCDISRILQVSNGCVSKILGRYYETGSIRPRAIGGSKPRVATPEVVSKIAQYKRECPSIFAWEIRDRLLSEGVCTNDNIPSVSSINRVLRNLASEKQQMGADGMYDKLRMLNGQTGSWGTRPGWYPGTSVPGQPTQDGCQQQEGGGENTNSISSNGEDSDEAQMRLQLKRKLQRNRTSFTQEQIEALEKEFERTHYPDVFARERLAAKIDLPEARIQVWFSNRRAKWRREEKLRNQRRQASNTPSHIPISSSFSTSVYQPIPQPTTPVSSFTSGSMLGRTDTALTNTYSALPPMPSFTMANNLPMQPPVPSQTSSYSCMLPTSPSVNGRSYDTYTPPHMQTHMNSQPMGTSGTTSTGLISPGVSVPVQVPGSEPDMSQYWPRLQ
Hepatocyte nuclear factor 6 (Homo sapiens), sequence (Q9UBC0 whole entry, looked up, the tested form may be a part): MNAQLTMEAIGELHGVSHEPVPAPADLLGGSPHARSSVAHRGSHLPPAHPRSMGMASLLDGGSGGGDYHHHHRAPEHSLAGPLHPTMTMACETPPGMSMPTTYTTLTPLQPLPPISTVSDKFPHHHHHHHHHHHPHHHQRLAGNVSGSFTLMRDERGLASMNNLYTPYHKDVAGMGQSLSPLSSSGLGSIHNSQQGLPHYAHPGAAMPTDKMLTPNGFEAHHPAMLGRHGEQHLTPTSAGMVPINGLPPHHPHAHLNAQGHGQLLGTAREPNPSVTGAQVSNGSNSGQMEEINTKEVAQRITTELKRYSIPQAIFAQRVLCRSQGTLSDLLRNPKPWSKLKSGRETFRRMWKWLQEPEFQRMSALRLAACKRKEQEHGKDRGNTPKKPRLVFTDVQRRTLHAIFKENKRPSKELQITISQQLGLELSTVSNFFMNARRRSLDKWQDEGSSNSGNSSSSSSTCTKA
Transcription factor Sp1 (Homo sapiens), sequence (P08047 whole entry, looked up): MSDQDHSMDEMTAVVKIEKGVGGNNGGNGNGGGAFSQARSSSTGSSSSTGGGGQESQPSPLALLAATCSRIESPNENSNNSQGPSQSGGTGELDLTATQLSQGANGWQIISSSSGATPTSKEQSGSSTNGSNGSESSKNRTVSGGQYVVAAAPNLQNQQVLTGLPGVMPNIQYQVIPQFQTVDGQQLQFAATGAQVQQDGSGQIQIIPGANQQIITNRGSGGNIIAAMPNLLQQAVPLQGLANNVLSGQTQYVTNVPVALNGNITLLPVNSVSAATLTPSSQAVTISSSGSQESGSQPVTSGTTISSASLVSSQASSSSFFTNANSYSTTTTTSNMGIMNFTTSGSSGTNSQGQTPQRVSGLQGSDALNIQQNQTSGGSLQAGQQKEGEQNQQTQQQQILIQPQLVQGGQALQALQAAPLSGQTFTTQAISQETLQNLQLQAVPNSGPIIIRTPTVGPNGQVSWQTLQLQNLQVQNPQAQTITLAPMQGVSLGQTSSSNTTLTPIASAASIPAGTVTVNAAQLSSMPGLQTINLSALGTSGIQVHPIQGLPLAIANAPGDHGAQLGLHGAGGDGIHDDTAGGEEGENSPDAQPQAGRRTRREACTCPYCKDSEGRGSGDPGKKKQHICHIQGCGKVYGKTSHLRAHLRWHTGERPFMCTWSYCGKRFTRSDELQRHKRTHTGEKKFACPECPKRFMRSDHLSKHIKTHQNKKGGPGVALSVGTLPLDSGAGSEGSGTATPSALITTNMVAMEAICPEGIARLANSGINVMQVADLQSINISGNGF
Signal transducer and activator of transcription 3 (Homo sapiens), sequence (P40763 whole entry, looked up): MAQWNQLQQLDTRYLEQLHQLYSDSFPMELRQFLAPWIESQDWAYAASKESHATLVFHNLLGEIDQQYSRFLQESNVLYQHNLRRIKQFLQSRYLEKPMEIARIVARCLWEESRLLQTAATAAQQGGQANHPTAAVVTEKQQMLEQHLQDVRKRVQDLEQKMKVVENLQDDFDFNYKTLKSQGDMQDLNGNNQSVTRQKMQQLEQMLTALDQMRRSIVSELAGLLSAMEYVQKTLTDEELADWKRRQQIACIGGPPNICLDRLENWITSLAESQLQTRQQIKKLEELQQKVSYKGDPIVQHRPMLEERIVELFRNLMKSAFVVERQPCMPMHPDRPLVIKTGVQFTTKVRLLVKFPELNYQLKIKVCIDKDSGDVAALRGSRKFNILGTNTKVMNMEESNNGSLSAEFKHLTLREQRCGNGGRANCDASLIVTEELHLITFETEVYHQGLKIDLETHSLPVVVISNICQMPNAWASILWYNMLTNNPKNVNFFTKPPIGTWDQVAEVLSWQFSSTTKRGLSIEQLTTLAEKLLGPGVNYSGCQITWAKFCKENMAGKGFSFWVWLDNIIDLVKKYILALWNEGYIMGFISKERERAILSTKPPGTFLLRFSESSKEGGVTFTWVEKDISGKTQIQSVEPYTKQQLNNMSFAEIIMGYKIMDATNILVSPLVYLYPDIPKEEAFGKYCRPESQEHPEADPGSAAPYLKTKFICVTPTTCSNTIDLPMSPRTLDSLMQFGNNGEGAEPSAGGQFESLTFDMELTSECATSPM

CC(C)CCO
not listed: [17] | [18] | [19]
inactive: all other assays above

O=C(O)CC(O)C(=O)O (stereo not given)
not listed: [9] | [19]
inactive: all other assays above

O=C(OC[C@H]1O[C@@H](OC(=O)c2cc(O)c(O)c(OC(=O)c3cc(O)c(O)c(O)c3)c2)[C@H](OC(=O)c2cc(O)c(O)c(OC(=O)c3cc(O)c(O)c(O)c3)c2)[C@@H](OC(=O)c2cc(O)c(O)c(OC(=O)c3cc(O)c(O)c(O)c3)c2)[C@@H]1OC(=O)c1cc(O)c(O)c(OC(=O)c2cc(O)c(O)c(O)c2)c1)c1cc(O)c(O)c(OC(=O)c2cc(O)c(O)c(O)c2)c1
active: [4] 6.05 µM
not listed: [9] | [11] | [17]
inactive: all other assays above

CCOC(=O)COc1ccc2c(c1)CC(NCC(O)c1cccc(Cl)c1)CC2 (stereo not given)
active: [4] 33 µM | [6] 45.5 µM | [18] 49.3 µM | [16] 33 µM
not listed: [17] | [19]
inactive: all other assays above

CN(C)c1ccc(N=NS(=O)(=O)O)cc1
active: [4] 40.9 µM | [10] 38.6 µM
not listed: [6] | [9]
inactive: all other assays above

O=C(CCCCCCCCc1cccnc1)N1CCC(C=C(c2ccccc2)c2ccccc2)CC1
active: [1] 16.7 µM | [3] 59.8 µM | [4] 1.37 µM | [5] 23.9 µM | [6] 15.9 µM | [7] 9.32 µM | [8] 0.438 µM | [9] 1.07 µM | [12] 8.56 µM | [13] 8.12 µM | [14] 19.5 µM | [15] 16.1 µM | [16] 8.08 µM
inactive: [19] | [2]

Cn1cnc([N+](=O)[O-])c1Sc1ncnc2nc[nH]c12
active: [1] 63.3 µM
not listed: [4] | [6] | [17]
inactive: all other assays above

O=C1CCC(N2C(=O)c3ccccc3C2=O)C(=O)N1 (stereo not given)
not listed: [4] | [10] | [17]
inactive: all other assays above
